What all share (assay): NCI-60 one-dose screen, 48 h (100 = growth as untreated, 0 = no growth, -100 = all killed)
Common to all, as to details: 10 µM unless noted

Experiment [1] concerns SK-MEL-2 melanoma.
In experiment [2] the test system is EKVX NSCLC.
The test system of experiment [3] is SN12C renal.
Experiment [4] has as its system UO-31 renal.
Experiment [5] deals with TK-10 renal.
Experiment [6] concerns ACHN renal.
Experiment [7] has as its system CAKI-1 renal.
In experiment [8] the test system is A498 renal.
Experiment [9] deals with CCRF-CEM leukemia.
For experiment [10], the system named is MOLT-4 leukemia.

The structures appear in SMILES notation. About 83,000 compounds went through this panel and 20% of them were active in at least one assay; those are over-represented in the sample as a whole.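 In brief: 96-well plates, 48 h treatment, single concentration, percent growth endpoint.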 Values without a mark were called inactive. The source made the active and inactive calls. Rule for the calls: active = growth percent below 10; inactive = the rest.

For `Cc1ncn(-c2ccc(/C=N/Nc3ccnc4cc(Cl)ccc34)cc2)c1C`, the growth in experiment [1] is -17.3% (active); in [2] it was 99.8%; in experiment [3], -55.8% (active); in experiment [4], -66.9% (active); in [5], -11.7% (active); in [6], -91.1% (active). In addition, the growth was -48.9% (active) in experiment [7], 86.5% in experiment [8], 3.17% (active) in experiment [9] and 1.04% (active) in [10].

With `CS(=O)(=O)c1ccc(/C(=N/N=C(N)N)c2ccc(F)cc2)cc1`, the growth in experiment [1] was 97.2%; in [2], 85.3%; in [3], 106%; in experiment [4] it was 92.7%; in experiment [5] it was 92%; in experiment [6], 98%. For the same compound, the growth in experiment [7] was 51.4%; in experiment [8], 88.8%; in experiment [9] it was 74.9%; in experiment [10], 103%.

As to `CCc1cc(O)ccc1Nc1cc(-c2ccc(-n3cccn3)cc2)[nH]n1`, the growth in experiment [1] is 87.3%; in experiment [2], 63%; in experiment [3], 73.5%; in experiment [4], 50.9%; in [5], 98.6%; in [6], 43.9%. Further, the growth was 44.8% in [7], 92.9% in experiment [8], 60.4% in experiment [9] and 43.6% in experiment [10].

As for `CCNC(=O)Oc1ccc(/C(=C(/C)c2ccc(Cl)cc2)c2ccc(OCCN3CCCCCC3)cc2)cc1`, the growth in [1] was 64.2%; in [2], 56.1%; in experiment [3], 36.7%; in [4], -9.5% (active); in experiment [5], 84.5%; in experiment [6], 42.1%. Also, the growth in [7] was 10.3%; in [8], 64.7%; in experiment [9], 12.7%; in experiment [10], 13%.

As for `COCCOc1ccc2ncc(C#Cc3cncc(C(=O)Nc4ccc(CN5CCN(C)CC5)c(C(F)(F)F)c4)c3)n2n1`, the growth in experiment [1] was -82.7% (active); in experiment [2], 33.6%; in experiment [3], 10.2%; in experiment [4], 2.58% (active); in experiment [5], 14.3%; in [6], 4.87% (active). The growth in [7] was 1.32% (active); in experiment [8] it was -50.4% (active); in experiment [9], 11.7%; in experiment [10] it was 13.2%.

As to `CN1CCN(c2ccc(Nc3nc(NCCNS(=O)(=O)c4ccccc4)c4sccc4n3)cc2)CC1`, the growth is 98.6% in [1]; 95.2% in experiment [2]; 95% in experiment [3]; 81.2% in experiment [4]; 142% in experiment [5]; 101% in [6]. The growth in experiment [7] was 76.4%; in experiment [8] it was 101%; in experiment [9], 105%; in experiment [10], 95.3%.

`CC(C)NC(=O)c1cc(-c2ccc(NC(=O)Nc3ccc(F)c(C(F)(F)F)c3)cc2)nc2cccnc12`: the growth in experiment [1] was 107%; in experiment [2], 95.3%; in experiment [3], 98.4%; in experiment [4], 92.3%; in experiment [5] it was 96.6%; in [6], 90.5%. Further, the growth in [7] is 97.7%; in experiment [8], 89.7%; in [9], 90.2%; in experiment [10] it was 117%.

In the case of `COC(=O)CCSC1=C(C)C(=O)c2ccccc2C1=O`, the growth in experiment [1] is 107%; in experiment [2], 74.2%; in experiment [3] it was 92.5%; in experiment [4], 64.6%; in experiment [5], 162%; in experiment [6], 82.6%. For the same compound, the growth is 80.4% in experiment [7], 116% in [8], 45.7% in experiment [9] and 31.8% in experiment [10].

For `CC(=O)N1N=C(c2cc3ccccc3oc2=O)CC1c1cn(-c2ccccc2)nc1-c1ccc(C)cc1` (stereo not given), the growth in [1] is 108%; in experiment [2], 98.3%; in experiment [3], 98.8%; in experiment [4], 83.2%; in experiment [5], 105%; in experiment [6] it was 97.8%. Further, the growth in experiment [7] was 92%; in [8] it was 101%; in [9], 102%; in experiment [10], 108%.

As for `CCc1cc2c(cc1Cl)nc1c(=O)[nH]c(=O)nc-1n2CCOCC(C)(C)C`, the growth is 96.6% in experiment [1]; 71.2% in experiment [2]; 79.8% in experiment [3]; 44.3% in [4]; 160% in [5]; 65.7% in experiment [6]. Further, the growth in experiment [7] is 70.8%; in experiment [8], 87.6%; in [9], 89.6%; in experiment [10], 69.2%.

Regarding `O=C(/C=C/c1cccc(F)c1)c1cccc(OCCCCOc2cccc(C(=O)/C=C/c3cccc(F)c3)c2)c1`, the growth in experiment [1] is 101%; in experiment [2] it was 99%; in [3] it was 95.2%; in experiment [4] it was 96%; in experiment [5], 100%; in experiment [6], 100%. The growth in experiment [7] was 99.1%; in [8], 110%; in experiment [9] it was 102%; in [10], 95%.

As for `Cn1cc(-c2nc(N)nnc2-c2c[nH]c3ccc(Br)cc23)c2cc(F)ccc21`, the growth in experiment [1] is 113%; in experiment [2] it was 78.5%; in experiment [3], 102%; in experiment [4], 58.8%; in [5], 131%; in experiment [6], 78.5%. Further, the growth in experiment [7] is 67.8%; in experiment [8], 98.9%; in experiment [9] it was 83.2%; in [10], 69.4%.

Take `O=C(CCCCCCNC(=O)C(O)(O)C(F)(F)F)Nc1nc2ccccc2s1`: the growth in [1] was -7.95% (active); in experiment [2], 27.5%; in [3] it was 10.8%; in experiment [4], -9.93% (active); in experiment [5], -3.74% (active); in [6], -22.7% (active). Further, the growth in experiment [7] was -17.8% (active); in experiment [8], -21.7% (active); in experiment [9] it was 22.6%; in [10] it was 15.6%.

These data come from PubChem BioAssay (NCI).
